The values below come from PubChem BioAssay (Tox21).

Values joined by “and” are separate entries in the source; they are usually repeats but may differ in a detail not shown here. Equal entries are not always repeated. Records with an inconclusive call do not appear. The source holds several records for some structures; these can differ, active in one and inactive in another. Active and inactive are the calls of the source. Unless noted, calls follow the shape of the dose curve; as a rule, active = well fitted curve in the direction sought with a large enough effect in the repeat runs; inconclusive = weak or mixed curves; inactive = no such curve, though single readings can be large; an effect the other way counts as inactive or inconclusive.

Assay [1] deals with Thyrotropin receptor (Homo sapiens) (UniProt P16473). The experiment in a line: qHTS assay to identify small molecule agonists of the thyroid stimulating hormone receptor (TSHR) signaling pathway (AID 1224843; calls by dose curve; also: nearly all actives have a fitted effect of over 45% in size). The method in brief: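 TSHR-HEK293 cells in agonist mode, 30 min room-temperature step, then cAMP measured by competitive HTRF (cAMP-d2 with anti-cAMP cryptate) after 1 h at room temperature. Tested at 15 concentrations in triplicate.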
For orientation: In qHTS, concentration-response curves come from the screen itself.

A short description of assay [2]: qHTS assay to identify small molecule agonists of the hypoxia (HIF-1) signaling pathway - cell viability counter screen (AID 1224844; calls by dose curve; also: nearly all actives have a fitted effect of over 50% in size). The essentials:
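Luminescent ATP content (CellTiter-Glo, 30 min, room temperature) served as the viability measure in HRE-bla ME-180 cells exposed to compounds for 17 hrs in low-serum medium (0.5% dialyzed FBS).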

A short description of assay [3]: qHTS assay to identify small molecule agonists of H2AX (AID 1224845; active = well fitted activation curve with a large enough effect in the signal ratio in the repeat runs, not every such curve was filed as active; the % refers to the signal ratio). The essentials: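 Wild-type CHO-K1 cells, plated overnight, exposed 3hr at 37C to 15 concentrations (0.76% DMSO final). Lysed, then HTRF anti-pH2AX (S139) cryptate and anti-H2AX-d2 antibodies, 24 hr room temperature; 665/620 nm emission read.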
Assay [4] can be described thus: qHTS assay to identify small molecule agonists of the hypoxia (HIF-1) signaling pathway (AID 1224846; active = well fitted activation curve with a large enough effect in the signal ratio in the repeat runs, not every such curve was filed as active; the % refers to the signal ratio). The essentials:
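Measured by blue/green FRET after loading CCF4-AM: beta-lactamase expressed from a hypoxia response element in ME-180 cells. Test agents were delivered in DMSO and left 17 hrs; cells had been plated 5 hrs earlier in low-serum (0.5% dialyzed FBS) medium.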

Assay [5] in a line: qHTS assay to identify small molecule agonists of H2AX - cell viability counter screen (AID 1224847; calls by dose curve; also: nearly all actives have a fitted effect of over 30% in size; also: potency is read from the fitted curve at half-maximal effect). The method in brief: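 CHO-K1 wt, 1000 cells/well, o/n 37C; cpds 15 conc, 3 h 37C, 0.76% DMSO; CellTiter-Glo, 30 min RT, luminescence.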
Assay [6] in a line: qHTS RealTime-Glo MT Cell Viability Assay in HepG2 cells - 24 hour (AID 1224867). Also: nearly all actives have a fitted effect of over 50% in size. The method in brief: (§1)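 HepG2 cells (600/well) were dispensed with RealTime-Glo reagents, incubated 5 h at 37 °C, then treated with compounds in DMSO for up to 40 h. Nonlytic NanoLuc luminescence reflecting viable cells was read at each stated time point.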
Assay [7] in a line: qHTS RealTime-Glo MT Cell Viability Assay in HEK293 cells - 32 hour (AID 1224868). Also: nearly all actives have a fitted effect of over 50% in size. Also: potency is read from the fitted curve at half-maximal effect. The essentials: (§2)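 HEK293 cells seeded with NanoLuc/prosubstrate reagent, rested 5 h at 37 C, then dosed and kept at 37 C up to 40 h. Nonlytic real-time luminescence from viable cells read at 0, 8, 16, 24, 32 and 40 h.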
A short description of assay [8]: A CellTox Green Cytotoxicity Assay to monitor cytotoxicity in HEK293 cells - 0 hour (AID 1224869). Also: nearly all actives have a fitted effect of over 50% in size. The essentials: (§3)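 Each value comes from one timepoint of a single continuous run in which HEK293 cells with CellTox Green were exposed to compound for up to 40 h at 37 C, dye fluorescence rising with cell death.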
The nature of assay [9]: qHTS RealTime-Glo MT Cell Viability Assay in HepG2 cells - 40 hour (AID 1224870). Also: nearly all actives have a fitted effect of over 50% in size. The method in brief:
(§4)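 HepG2 cells (600/well) mixed with RealTime-Glo MT reagent, settled 5 h at 37 C/5% CO2 before compound addition. Nonlytic NanoLuc luminescence from viable-cell prosubstrate reduction read repeatedly during 40 h treatment at 37 C.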

The nature of assay [10]: A CellTox Green Cytotoxicity Assay to monitor cytotoxicity in HEK293 cells - 40 hour (AID 1224871). Also: nearly all actives have a fitted effect of over 45% in size. Also: potency is read from the fitted curve at half-maximal effect. The method in brief: as §3
Assay [11] is described as follows: qHTS RealTime-Glo MT Cell Viability Assay in HEK293 cells - 16 hour (AID 1224872). Also: nearly all actives have a fitted effect of over 50% in size. Also: potency is read from the fitted curve at half-maximal effect. The method in brief: as §2
The nature of assay [12]: qHTS RealTime-Glo MT Cell Viability Assay in HepG2 cells - 8 hour (AID 1224873). Also: nearly all actives have a fitted effect of over 55% in size. The method in brief: as §4
A short description of assay [13]: qHTS RealTime-Glo MT Cell Viability Assay in HEK293 cells - 40 hour (AID 1224874). Also: nearly all actives have a fitted effect of over 50% in size. Also: potency is read from the fitted curve at half-maximal effect. To be noted: RealTime-Glo luminescence; max response: stronger effect = lower value. The method in brief: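 qHTS format; HEK293 cells with NanoLuc/prosubstrate reagent, 37 C/5% CO2 for 5 h pre-dosing; compounds 23 nL in DMSO; luminescence at each time point reflects viable cells.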
A short description of assay [14]: A CellTox Green Cytotoxicity Assay to monitor cytotoxicity in HepG2 cells - 16 hour (AID 1224876). Also: nearly all actives have a fitted effect of over 45% in size. The essentials:
(§5)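 Continuous culture of HepG2 cells with a membrane-impermeant DNA dye; rising fluorescence marks dead cells. Compound exposure lasted up to 40 h at 37 C, with reads every 8 h from 0 h.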

Assay [15] is described as follows: qHTS RealTime-Glo MT Cell Viability Assay in HepG2 cells - 32 hour (AID 1224877). Also: nearly all actives have a fitted effect of over 55% in size. The essentials: as §1
Assay [16] in a line: A CellTox Green Cytotoxicity Assay to monitor cytotoxicity in HepG2 cells - 40 hour (AID 1224879). Also: nearly all actives have a fitted effect of over 40% in size. Also: potency is read from the fitted curve at half-maximal effect. The method in brief: as §5
Assay [17] is described as follows: A CellTox Green Cytotoxicity Assay to monitor cytotoxicity in HEK293 cells - 24 hour (AID 1224875). Also: nearly all actives have a fitted effect of over 45% in size. The method in brief: as §3
Assay [18] can be described thus: A CellTox Green Cytotoxicity Assay to monitor cytotoxicity in HepG2 cells - 24 hour (AID 1224878). Also: nearly all actives have a fitted effect of over 45% in size. The essentials:
as §5

Assay [19] can be described thus: qHTS assay to identify small molecule antagonists of the estrogen related receptor (ERR) signaling pathway from Tox21 library (AID 1224848). Also: nearly all actives have a fitted effect of over 50% in size. The method in brief: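 ERR reporter cell line (from NTP) seeded 2,000 cells/well, rested 6 h at 37 C/5% CO2, then pin-dosed with compounds in DMSO. After 18 h at 37 C, ONE-Glo added; luminescence read after 30 min at room temperature.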

Assay [20] can be described thus: qHTS assay to identify small molecule agonists of the estrogen related receptor (ERR) signaling pathway from Tox21 library (AID 1224849; calls by dose curve; also: nearly all actives have a fitted effect of over 15% in size). To be noted: ERR reporter cell line, ONE-Glo luciferase, 18 h. The essentials:
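We plated ERR reporter cells, waited 6 h, added compounds in DMSO by pin tool and incubated them 18 h at 37 C. ONE-Glo was then added and luminescence read after 30 min.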
% is scaled to controls: 0 for no effect and ±100 for the full control effect.

Thyrotropin receptor (Homo sapiens), sequence (P16473 whole entry, looked up): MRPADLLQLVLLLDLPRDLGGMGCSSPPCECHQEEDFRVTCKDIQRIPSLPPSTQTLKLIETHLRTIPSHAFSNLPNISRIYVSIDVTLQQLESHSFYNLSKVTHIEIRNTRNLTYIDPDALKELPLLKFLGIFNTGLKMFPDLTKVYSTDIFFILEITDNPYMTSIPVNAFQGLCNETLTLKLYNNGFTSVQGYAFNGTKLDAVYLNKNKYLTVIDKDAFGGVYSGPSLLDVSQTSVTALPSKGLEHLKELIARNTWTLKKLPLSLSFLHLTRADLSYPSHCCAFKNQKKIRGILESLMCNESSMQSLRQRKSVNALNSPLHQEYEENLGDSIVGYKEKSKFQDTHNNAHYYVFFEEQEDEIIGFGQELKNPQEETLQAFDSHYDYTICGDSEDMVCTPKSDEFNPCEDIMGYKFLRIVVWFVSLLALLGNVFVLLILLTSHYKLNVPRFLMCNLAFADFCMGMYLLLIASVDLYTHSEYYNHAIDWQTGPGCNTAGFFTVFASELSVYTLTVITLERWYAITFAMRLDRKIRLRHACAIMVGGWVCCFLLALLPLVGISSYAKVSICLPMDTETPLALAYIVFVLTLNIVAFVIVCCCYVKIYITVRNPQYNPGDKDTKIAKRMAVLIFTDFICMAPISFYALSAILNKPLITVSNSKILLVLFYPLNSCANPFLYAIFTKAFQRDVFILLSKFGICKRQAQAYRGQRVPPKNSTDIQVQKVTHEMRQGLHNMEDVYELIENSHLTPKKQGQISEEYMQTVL

As to `C#C[C@]1(O)CC[C@H]2[C@@H]3CCC4=CC(=O)CC[C@@H]4[C@H]3CC[C@@]21CC`, the Potency entry in assay [1], in assay [2], in [3], in assay [8] and in assay [14] was “inactive” throughout. Besides, the result in [4], in assay [6], in assay [9], in assay [12] and in [15] was inactive. The Potency result is “inactive and 89.8 µM (active)” in assay [5]; 43.6 µM (active) and inactive in assay [7]; 49.1 µM (active) and inactive in assay [10]; 43.6 µM (active) and inactive in [11]; 43.6 µM (active) in [13]; “inactive and 43.6 µM (active)” in assay [16]. In addition, the max response in assay [13] was -17.5% (inactive).
Regarding `O=[N+]([O-])c1ccc(O)cc1`, the Potency result in assay [1], in assay [2], in assay [3], in assay [5], in [7] and in assay [8] was “inactive” throughout. Moreover, the Potency result in [10], in [11], in [17] and in assay [16] was “inactive” in each case. For the same molecule, the call in assay [4], in assay [6], in assay [9], in assay [12] and in assay [15] was inactive. The max response in assay [13] was -24.7% (inactive) and -8.36% (inactive) and 4.76% (inactive).
For the molecule `CN(C)Cc1cc(CN(C)C)c(O)c(CN(C)C)c1`, the Potency result in [1], in assay [2], in [3], in [5], in [7] and in assay [8] was “inactive” in each case. Also, the Potency entry in assay [10], in assay [11], in assay [17], in [18] and in assay [16] was “inactive” throughout. For the same molecule, the result in assay [4], in assay [6], in [9], in assay [12] and in [15] was inactive. Besides, the max response in assay [13] was -0.259% (inactive) and 3.23% (inactive).
`O=C(OCc1ccccc1)c1ccccc1`: the Potency entry in assay [1], in [2], in [3], in [5], in [19] and in assay [7] was “inactive” in each case. Besides, the Potency result in assay [8], in [11], in [17], in assay [18] and in [16] was “inactive” each time. Also, the outcome in assay [4], in assay [6], in [9], in assay [12] and in assay [15] was inactive. In assay [20] (at 92.4 µM (top of the series)), the activity change, positive = activation is 13.6% (inactive). The Potency in assay [10] is 43.8 µM (active) and inactive. Moreover, the max response in assay [13] is -12% (inactive) and 0.176% (inactive) and 2.06% (inactive).
`CCCCC/C(C=O)=C\c1ccccc1`: the Potency entry in [1], in [2], in [3], in assay [5], in assay [7] and in assay [8] was “inactive” in each case. In addition, the Potency entry in assay [10], in assay [11], in assay [17], in [18] and in [16] was “inactive” in each case. The call in [4], in [6], in assay [9], in assay [12] and in [15] was inactive. For the same molecule, the max response in assay [13] is -12% (inactive) and 4.41% (inactive) and 0.735% (inactive).
For the molecule `Cc1ccc(O)c(-n2nc3ccccc3n2)c1`, the Potency entry in assay [1], in assay [2], in assay [3], in assay [19], in assay [7] and in assay [8] was “inactive” in each case. The Potency result in assay [10], in [11], in assay [17], in assay [18] and in [16] was “inactive” each time. The molecule was classed as inactive in assay [4], in assay [6], in assay [9], in [12] and in assay [15]. Besides, in [5], the Potency was 100 µM (active) and 89.8 µM (active). The activity change, positive = activation in assay [20] (at 42.5 µM (top of the series)) is 147% (active); in assay [20] (at 92.4 µM (top of the series)) it was 109% (active) and 139% (active). Besides, the max response in assay [13] was -4.85% (inactive) and -18.6% (inactive) and -8.22% (inactive).
